Compound activity deposited in PubChem by Broad Institute.
LGR2 inh: inhibitors of bursicon-induced Drosophila LGR2 receptor cAMP signaling; HEK293 LGR2, CRE-luciferase, bursicon-stimulated, 4 h; hit rate 0.35% among 380,000; inhibition, % at 9.99 µM;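 active means drop in luminescence signal, shown as inhibition above about 50% in the replicate tests, limit read from the data, passing the limit was not always enough; inconclusive means probably only some replicates passing the limit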;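 further: agonist challenge used bursicon conditioned medium at about half maximal strength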
Shn3 inh set2: inhibitors of Schnurri-3 3'UTR reporter in osteoblasts | AID 588674 | Clone20 osteoblast Shn3 3'UTR firefly luciferase, 24 h | hit rate 0.52% among 360,000 | inhibition, % at 12.5 µM;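 active means mean inhibition of at least 75% with every replicate also reaching 75%; inconclusive means mean inhibition at least 75% but some replicate below; inactive means mean inhibition below 75%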
LMP1 NFkB inh: reduces LMP1-driven NF-kappaB luciferase signal; AID 504558; LMP1-induced NF-kappaB luciferase reporter cells, luminescence; hit rate 0.69% among 350,000; inhibition, % at 12.5 µM; in the data active means inhibition above about 41%; inconclusive means no clear call, values can overlap the other calls
EWS-Fli block: blocks EWS/Fli oncoprotein-driven transcription; A673 NR0B1-luciferase reporter, viability-normalised; inhibition, % at 12.6 µM; hit rate 0.67% among 350,000; AID 651661;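 active means mean inhibition of at least 50% after viability correction, with every replicate also passing that limit; inconclusive means mean reaches 50% but only one of two replicates passes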;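 further: firefly luciferase signal divided by Alamar Blue viability fluorescence both relative to DMSO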
PAX8 reporter: PAX8 transcriptional activity inhibition; inhibition, % at 12.6 µM; RMG-I TPO-luciferase reporter, SteadyGlo, 24 h; hit rate 1.2% among 360,000;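 active means mean replicate inhibition at least 60% with every replicate also reaching 60%; inconclusive means only one of the two criteria is met; inactive means mean below 60% and not all replicates reaching 60%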;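 further: luciferase light reporting Pax8 driven TPO promoter activity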
MITF TRPM1 inh: reduces MITF-dependent TRPM1 promoter luciferase signal; hit rate 0.83% among 330,000; AID 488899; inhibition, % at 12.5 µM; SK-MEL-5 TRPM1 promoter luciferase, 24 h;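 active means mean inhibition across replicates of 60% or more, whatever share of single replicates reaches that level; inconclusive means some that reach 60%, reason not given; inactive means mean inhibition across replicates below 60%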
Numbers stand for hits; i = inactive; ? = inconclusive; nt = no result shown. This is a sample that favours compounds with a hit; in the whole collection about 2.2% have one here.

SMILES | LGR2 inh | Shn3 inh set2 | LMP1 NFkB inh | EWS-Fli block | PAX8 reporter | MITF TRPM1 inh
C[C@@H]1CN([C@@H](C)CO)C(=O)c2cc(NC(=O)C3CCCCC3)ccc2O[C@H]1CN(C)S(=O)(=O)c1ccc(F)cc1 | i | nt | nt | i | nt | nt
COC(=O)c1c(NC(=O)c2ccc([N+](=O)[O-])o2)sc2c1CCN(C(C)C)C2 | i | i | i | i | nt | 63
Cn1nc([N+](=O)[O-])nc1S(C)(=O)=O | i | i | i | i | ? | 72.0
C[C@H](CO)N1C[C@H](C)[C@@H](CN(C)S(=O)(=O)c2cn(C)cn2)OCc2ccccc2-c2c(n(C)c3ccccc23)C1=O | i | nt | nt | i | i | nt
O=C1/C(=C/c2ccccc2[N+](=O)[O-])COc2ccccc21 | 91.3 | i | ? | i | 60.6 | 84.5
C[C@@H]1CCCCO[C@H](CN(C)S(=O)(=O)c2ccccc2)[C@@H](C)CN([C@@H](C)CO)C(=O)c2cc(NC(=O)Nc3ccc(C(F)(F)F)cc3)ccc2O1 | i | nt | nt | i | 72.0 | nt
COc1ccc([Si](C)(C)[C@@H]2[C@@H](CCO)O[C@]3(C(=O)N(Cc4cccc(N5CCOC5=O)c4)c4ccccc43)[C@H]2C)cc1 | nt | nt | nt | i | 101.8 | nt
CCNC(=S)N1CCN(c2ccccn2)CC1 | i | i | i | i | i | i
C[C@H]1CN([C@@H](C)CO)C(=O)c2cc(-c3cccc(F)c3)cnc2O[C@@H]1CN(C)Cc1cccnc1 | i | nt | nt | i | nt | nt
Cc1ccc(-c2ccc3c(c2)O[C@H](CN(C)Cc2ccccn2)[C@@H](C)CN([C@H](C)CO)S3(=O)=O)cc1 | i | nt | nt | 62.7 | nt | nt
Cc1ccc(NC(=S)Nc2cccc(S(=O)(=O)Nc3c(C)n(C)n(-c4ccccc4)c3=O)c2)cc1 | i | i | 69 | i | i | i
COc1cccc(CNCCc2c[nH]c3ccccc23)c1OCc1ccccc1 | i | ? | i | i | i | 94
COc1ncnc2c1N[C@@](C)(O)c1c(F)c(F)c(F)c(F)c1S2 | nt | i | i | nt | nt | i
O=C(OCc1cccc(C(F)(F)F)c1)c1cc([N+](=O)[O-])ccc1N1CCOCC1 | i | i | i | i | i | i
COC(=O)CSc1ncnc2scc(-c3ccccc3)c12 | i | i | i | i | i | i
Cc1cccc(NC(=O)c2ccc(Cl)c(S(=O)(=O)N3CCc4ccccc43)c2)n1 | i | i | i | i | i | i
CN(C[C@H]1N[C@@H](CO)[C@@H]1c1ccc(-c2cccnc2)cc1)C(=O)c1ccccc1 | i | nt | nt | i | 98 | nt
CNC[C@@H]1Oc2ccc(NC(=O)Nc3ccc(F)cc3)cc2C(=O)N([C@@H](C)CO)C[C@H]1C | i | nt | nt | i | i | nt
CCc1nnc(NC(=O)c2nc(S(=O)(=O)Cc3ccccc3)ncc2Cl)s1 | i | 98.3 | i | nt | i | 79.8
CC1CCN(c2ccc(-c3ccc(NC(=O)C(F)(F)F)cc3)nn2)CC1 | nt | i | 46 | nt | nt | i
OC(COc1ccc(OCC(O)CN2CCCCC2)cc1)CN1CCCCC1 (stereo unspecified) | i | i | i | i | i | i
Cc1ccc(S(=O)(=O)N(C)C[C@@H]2OCCCC[C@H](C)Oc3ccc(NS(=O)(=O)c4ccc(Cl)cc4)cc3C(=O)N([C@@H](C)CO)C[C@@H]2C)cc1 | i | nt | nt | i | 67.9 | nt
COc1ccc(/C=N/NC(=O)c2cccc(C(=O)N/N=C/c3ccc(OC)c(OC)c3)n2)cc1OC | i | i | nt | i | i | i
N=c1c(-c2nc3ccccc3[nH]2)cc(C(=O)c2cccs2)nn1-c1ccccc1 | nt | i | 42 | nt | nt | i
COc1ccc([Si](C)(C)[C@@H]2[C@@H](CCO)O[C@]3(C(=O)N(Cc4ccccc4)c4ccc(N5CCOC5=O)cc43)[C@H]2C)cc1 | nt | nt | nt | i | i | nt
SMILES | LGR2 inh | Shn3 inh set2 | LMP1 NFkB inh | EWS-Fli block | PAX8 reporter | MITF TRPM1 inh
O=C(CCSc1nc2ccccc2s1)N/N=C/c1c(O)ccc2ccccc12 | i | 86.7 | i | i | i | i
COc1cc(C(=O)N(C(C)C)C2CCCCC2)cc(OC)c1OC | i | i | i | i | i | nt
C[C@H]1CN([C@@H](C)CO)S(=O)(=O)c2ccc(-c3cccnc3)cc2O[C@@H]1CN(C)Cc1cccnc1 | i | nt | nt | i | nt | nt
Cc1ccc(NC(=O)c2csc(-c3ccccc3)c2C)cc1 | nt | i | 45 | nt | i | i
CCN(C(=O)COC(=O)c1ccc(S(=O)(=O)N2CCCc3ccccc32)cc1)C1CCS(=O)(=O)C1 (stereo unspecified) | i | i | i | i | 97 | i
COc1ccc(CNC(=O)C[C@H]2C[C@H]3c4cc(NS(=O)(=O)c5ccc(F)cc5)ccc4O[C@H]3[C@@H](CO)O2)cc1 | i | nt | nt | i | nt | nt
Cn1c2c(c(=O)n(C)c1=O)C(C(F)(F)F)(C(F)(F)F)N=C(c1ccc(Cl)cc1)N2 | nt | 81 | i | nt | nt | 72
CC(C)OCCCNC(=O)c1cccc(NC(=O)c2ccccc2)c1 | i | i | i | i | 126 | i
Cc1cccc(NC(=O)c2c([N+](=O)[O-])c(C(C)(C)C)nn2C)c1 | i | i | i | i | i | i
C[C@H](CO)N1C[C@H](C)[C@H](CN(C)S(=O)(=O)c2cccs2)Oc2ccc(NS(C)(=O)=O)cc2C1=O | i | nt | nt | i | nt | nt
C[C@@H]1CN([C@H](C)CO)C(=O)c2cc(NS(=O)(=O)c3ccc(Cl)cc3)ccc2O[C@@H](C)CCCCO[C@H]1CN(C)S(=O)(=O)c1ccc(F)cc1 | i | nt | nt | i | 87.2 | nt
COc1cc(/C=N/NC(=O)c2ccc(-n3cccc3)cc2)ccc1O | i | i | i | nt | 72 | i
COc1cc(NC(=O)CN2C(=O)CN(C)C2=O)c(C)cc1[N+](=O)[O-] | i | i | i | i | i | i
C[C@@H]1CCCCO[C@@H](CN(C)Cc2ccc(C(F)(F)F)cc2)[C@H](C)CN([C@@H](C)CO)C(=O)c2cc(NC(=O)Nc3ccc(F)cc3)ccc2O1 | i | nt | nt | i | 85.9 | nt
O=Cc1c(Cl)nc2ccccn12 | i | i | i | i | i | i
COc1ccc(C(=O)O/N=C(\N)c2ccc(Br)cc2)cc1 | i | i | i | i | i | i
C[C@@H]1CN([C@H](C)CO)C(=O)c2cc(NC(=O)CCC(F)(F)F)ccc2O[C@@H](C)CCCCO[C@@H]1CN(C)Cc1ccc(Cl)c(Cl)c1 | i | nt | nt | i | 81.4 | nt
COc1ccc(S(=O)(=O)Nc2ccc3c(c2)C(=O)N([C@H](C)CO)C[C@H](C)[C@@H](CN(C)S(=O)(=O)c2ccc(C)cc2)OCCCC[C@H](C)O3)cc1 | i | nt | nt | i | 78 | nt
CCc1nnc(NC(=O)c2ccc(COc3ccc(C)cc3)o2)s1 | nt | i | i | nt | nt | i
O=C(Nc1ccc(S(=O)(=O)N2CCCC2)cc1)c1ccc([N+](=O)[O-])o1 | i | 91 | i | nt | nt | nt
